Screening data (PubChem)
MCF10A rerep: A quantitative high throughput screen for small molecules that induce DNA re-replication in MCF 10a normal breast cells | Potency, µM (titrated, usually from 46.1 µM), most hits filed as activators | 350,000 compounds, 2.9% hits | MCF 10A DNA re-replication, Hoechst nuclear intensity, 48 h; further: nearly all actives have a fitted effect of over 50% in size
ELG1 DNA repair: qHTS screen for small molecules that inhibit ELG1-dependent DNA repair in human embryonic kidney (HEK293T) cells expressing luciferase-tagged ELG1. HEK293T ELG1-luciferase reporter, luminescence, 16 h; DNA damage induced by 5-fluorouridine. Potency, µM (titrated, usually from 46.1 µM), hits mostly inhibitors. 330,000 compounds, 2.3% hits; further: nearly all actives have a fitted effect of over 55% in size
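Quantitative HTS, concentration-response format. 2,000 cells/well co-treated with 5-fluorouridine and compound, 16 hr in 5% CO2 at 37 °C; ONE-Glo luminescence read after 30 min.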
KB-V1 cytotox: qHTS assay for MDR1-selective chemotherapeutics: Primary screen using the drug-selected MDR subline cells KB-V1. KB-V1 MDR cells viability, CellTiter-Glo, 72 h. Potency, µM (series often up to 46.1 µM), hits mostly cytotoxic. 400,000 compounds, 3.4% hits; further: nearly all actives have a fitted effect of over 60% in size
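Readout: CellTiter-Glo luminescence, 10 min after addition. Cells: KB-V1 MDR subline, 72 h at 37 degrees C with compound. Analysis: corrected, normalized data fitted to concentration-effect curves.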
KB-3-1 tox: qHTS assay for MDR1-selective chemotherapeutics: Primary screen using the parental adenocarcinoma cell KB-3-1; KB-3-1 viability, CellTiter-Glo ATP luminescence, 72 h; Potency, µM (doses to about 46.1 µM), hits mostly cytotoxic; 400,000 compounds, 1.4% hits; AID 1347075, 2019; further: nearly all actives have a fitted effect of over 60% in size
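Using CellTiter-Glo luminescence, growth of non-resistant KB-3-1 adenocarcinoma cells is assessed 72 h after pin-tool compound addition at 37 °C. Normalized responses across the concentration series yield fitted curves.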
SW480 rerep: A quantitative high throughput screen for small molecules that induce DNA re-replication in SW480 colon adenocarcinoma cells. SW480 DNA re-replication, Hoechst DNA content imaging, 48 h. Potency, µM (doses to about 46.1 µM), hits mostly activators. 340,000 compounds, 1.8% hits; further: nearly all actives have a fitted effect of over 55% in size
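Cells (250 per well) received 23 nL compound or DMSO by pin tool and were kept 48 hr at 37 C, 5% CO2. Nuclei were then stained with Hoechst for 40 min and scanned for DNA content.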
Numbers stand for hits; 0 = inactive; ? = inconclusive; - = no result given; ! = repeats disagree; [ ] = another dose, or the depositor's remark. This is a sample that favours compounds with a hit; in the whole collection about 8.2% have one here. The call rests on the fitted dose curve; in most records, active means well fitted curve in the direction sought with a large enough effect; inconclusive means small, poorly fitted or top-dose-only effect, or another doubt; inactive means no such curve, though single readings can be large; an effect the other way counts as inactive or inconclusive.

SMILES	MCF10A rerep	ELG1 DNA repair	KB-V1 cytotox	KB-3-1 tox	SW480 rerep
COc1cccc(/C=N/Nc2nccnc2Cl)c1O	5.8µM	?	0	?	0.259µM
COc1ccc(NC(=O)CSCC(=O)N(C)Cc2ccc(Cl)c(Cl)c2)cc1	0	?	0	0	0
CN(C)c1nc(NCc2ccccc2)nc(N/N=C/c2ccc(Br)cc2)n1	0	0	0	0	0
COc1ccc(S(=O)(=O)N2CCOCC2)cc1NC(=O)CO/N=C/c1ccccc1OC(F)F	0	?	?	0	?
Cn1nc([N+](=O)[O-])nc1Sc1nnc(-c2ccccc2)o1	?	?	0	?	4.11µM
O=C(c1ccc(Cl)cc1)N1CCN(c2ccc([N+](=O)[O-])c(NCc3cccnc3)c2)CC1	0	-	20.6µM	0	0
CCn1c(=O)cc(OCC(=O)N2CCN(c3cccc(Cl)c3)CC2)c2ccccc21	-	-	0	0	-
COc1ccc(NC(=O)Nc2cccc([N+](=O)[O-])c2)cc1Cl	?	?	15µM	0	0
C1CC1Cc1noc(CN2CCN(C3C4CC5CC(C4)CC3C5)CC2)n1 (stereo unspecified)	2.9µM	0	0	0	0
O=C(Nc1ccon1)C(Sc1ccccc1)c1ccccc1 (stereo unspecified)	0	0	0	0	0
C/C(=N\NC(=O)c1c(Cl)c(C)nn1C)c1ccc(NC(=O)C2CCC2)cc1	?	0	3.3µM	1µM	1.8µM
CSCCC(NC(=O)c1ccccc1Cl)C(=O)NCCOc1ccc(C)cc1 (stereo unspecified)	-	-	?	0	-
CN1/C(=C\C=O)C(C)(C)c2ccccc21	0	0	0	0	0
Cc1ccc(OCC(O)CNC2CCCC2)c(C)c1 (stereo unspecified)	0	0	0	0	0
CSc1nc(=O)[nH]nc1Sc1ccccc1	-	-	0	0	-
C/C(=N\NC(=O)c1ccc(OC2CCCC2)cc1)c1ccc(O)cc1	?	0	?	3.7µM	0
CCN(CC)CCOC(=O)c1ccc(NC(=O)Cn2ncc3c([nH]c4ccc(C)cc43)c2=O)cc1	-	-	0	?	-
COc1ccc(N2CCN(CC(=O)Nc3ccccc3C(=O)NC(C)c3ccccc3)CC2)cc1 (stereo unspecified)	-	-	0	0	-
S=C(Nc1ccccc1)Nc1ccc(Cl)cn1	0	?	0	0	0
C=CCOC(=O)C1=C(C)NC(SCC)=C(C#N)C1c1ccc(Cl)cc1 (stereo unspecified)	23µM	?	23µM	?	?
CCN(CC)c1ccc(/C=c2\sc3nc4ccccc4n3c2=O)c(O)c1	2.59µM	?	0	?	14.6µM
COc1cc(OC)cc(C(=O)Nc2cc(NC(=O)c3ccco3)ccc2OC)c1	0	21µM	?	0	0
C[C@H](NC(=O)c1[nH]cnc1C(=O)Nc1ccccc1)c1ccccc1	?	?	0	?	0[9.22 µM]
CCOc1ccc(/C=N/n2c(C3CCCCC3)n[nH]c2=S)cc1	10.3µM	0	0	0	0
COc1ccc(C2=NN(C(=O)CSc3nnc(C)n3C)C(c3ccco3)C2)cc1 (stereo unspecified)	0	0	0	0	0
SMILES	MCF10A rerep	ELG1 DNA repair	KB-V1 cytotox	KB-3-1 tox	SW480 rerep
N#Cc1ccccc1Cn1c(=O)n(Cc2ccc(C(=O)NC3CCN(Cc4ccccc4)CC3)cc2)c(=O)c2ccccc21	-	-	?	0	-
CCCOC(=O)C[N+](C)(C)CCOC1CC2CCC1(C)C2(C)C (stereo unspecified)	0	?	0	0	0
Cc1cccc(C2=NN(c3ccc(Br)cc3)[C@@H](C(=O)N3CCOC3=O)[C@@H]2c2ccc(F)cc2)c1	?	0	0	0	9.2µM
O=C(C#Cc1ccccc1)c1ccc([N+](=O)[O-])cc1	?	0	?	23.1µM	13µM
CCN(Cc1ccccc1)CC(O)COC(c1ccc(OC)cc1)c1ccc(OC)cc1 (stereo unspecified)	0	0	0	0	?
O=C(C1CCN(c2ncnc3c2nc2n3CCCCC2)CC1)N1CCN(c2ccc(F)cc2)CC1	0	7.3µM	0	?	0
CSc1ccc(/C=C(\C#N)C(=O)NC2CCCCC2C)cc1 (stereo unspecified)	18.4µM	0	16.4µM	?	?
COC(=O)c1ccc(OC)c(CN2CCCN(Cc3cc(C)ccc3C)S2(=O)=O)c1	0	15µM	0	0	0
Cc1ccc(S(=O)(=O)N2CCCCC2)cc1NC(=O)CSCC(=O)O	0	0	0	0	0
O=C1CSC(=Nc2cccc(Cl)c2Cl)N1Cc1cccnc1	0	0	16µM	0	0
O=C1NC(=O)C2(CCCC2)N1	0	-	0	0	0
CSC1=NC(C(Cl)(Cl)Cl)N=C(c2ccc(C)cc2)N1 (stereo unspecified)	1.8µM	?	1.3µM	1µM	?
CC(/C=N/n1c(-c2ccc(C)cc2)n[nH]c1=S)=C\c1ccco1	?	0	0	0	0
NCc1csc(Nc2ccc(C(=O)c3ccccc3)cc2)n1	-	-	?	5.8µM	-
CCN(CC)CCNC(=S)Nc1ccc2nc(N3CCCC3)cc(C)c2c1	?	?	0	15µM	?
CN1CCN(Cc2nc(N)nc(Nc3ccc4c(c3)OCCO4)n2)CC1	0	?	0	0	0
CC1(C(=O)NCc2ccco2)Cc2c(-c3cccc(C(F)(F)F)c3)ccnc2O1 (stereo unspecified)	-	-	?	6.51µM	-
COCCN1C(=O)CCC1(C)C(=O)Nc1ccc2c(c1)OCCO2 (stereo unspecified)	-	-	0	0	-
COc1ccc(NS(=O)(=O)c2cc(N/C(=N\S(=O)(=O)c3ccccc3)c3ccc(F)cc3)ccc2Cl)cc1	13µM	?	21µM	21µM	?
O=C(O)c1cccc(Nc2nc3ccccc3nc2NS(=O)(=O)c2ccccc2)c1	0	0	0	0	0
CC(O/N=C/c1ccccc1OC(F)F)C(=O)Nc1cccc(S(=O)(=O)N2CCOCC2)c1 (stereo unspecified)	0	?	13µM	0	0
